According to PubChem BioAssay AID463173 (ICCB-Longwood Screening Facility, Harvard Medical School, 2010):
Among all 52,000 compounds or so, about 1,700 (3.3%) were called active. The full list was thinned out, with actives kept by preference. Values without a mark were called inactive. No stated cut-off is given here; in the data, active means survival mostly below about 52% (no sharp cut-off); inactive means mostly above about 56%.

What follows are compounds tested on Wild type (assay: S. aureus survival, RN4220 and DeltatarO strains – OD600, teichoic acid synthesis inhibitors, primary screen (AID 463173)). Conditions: S. aureus RN4220 wild type/DeltatarO growth, OD600, 18 h, hits give low values, screened at 18.75 µg/mL (by protocol).

Structure (SMILES) | survival
CCOC(=O)C1CCN(C(=O)c2ccc3c(c2)sc2nc(-c4ccccc4)cn23)CC1 | 42%
COc1ccccc1N1CCN(c2nc(-c3ccc(C)cc3)nc3ccccc23)CC1 | 72%
O=C(NCCc1nc2ccccc2n1Cc1ccc(Cl)cc1Cl)c1ccco1 | 76%
COc1ccc(NC(=O)Cc2ccc(NC(=O)N3CCCCc4ccccc43)cc2)c(OC)c1 | 60%
CCn1c(SCC(=O)N(C2CCCCC2)C2CCCCC2)nnc1C(C)C | 100%
CC1CCN(S(=O)(=O)c2ccc3c(ccc(=O)n3CC(=O)Nc3ccc(C(C)C)cc3)c2)CC1 | -2% (active)
Cc1cn2c(=O)cc(COc3ccccc3NC(=O)c3ccco3)nc2s1 | 83%
COc1ccc2cc(CNc3ccc(C)cc3)c(=O)n(CC(=O)Nc3cccc(Cl)c3C)c2c1 | 73%
CCc1nc2ccccc2n1CCCCOc1ccc(Cl)cc1 | 2% (active)
COc1ccccc1-c1nc(SCC(=O)c2ccccc2)n[nH]1 | 77%
Cc1cccc(NC(c2nnc(-c3ccccc3)o2)c2ccc(F)cc2Cl)c1C (stereo not given) | 55%
O=C(CSc1nc2ccccc2nc1Cc1ccc(Cl)cc1)NCCc1ccccc1 | 69%
COc1ccc(-c2cn3nc(N4CCCC(C(=O)Nc5ccccc5OC)C4)sc3n2)cc1 (stereo not given) | 135%
CC(=O)c1cc2c(cc1N/C(=N/S(=O)(=O)c1ccc(Br)cc1)c1ccccc1)OCO2 | 69%
Cc1ccc(C)c(Nc2ncnc3c2cnn3-c2ccc(F)cc2)c1 | -3% (active)
Cc1ccc(-n2nc(C)c3c(C)cc(=O)n(CC(=O)NC(C)c4ccccc4)c32)cc1 (stereo not given) | 143%
CN(C)c1ccc(-c2nnc3n(Cc4ccccc4)c(=O)c4ccccc4n23)cc1 | 83%
O=C(CCS(=O)(=O)c1ccccc1)N(Cc1cccnc1)c1nc2ccc(F)cc2s1 | 124%
CCCCOc1ccc(C(=O)Nc2sc3c(c2C(=O)OCC)CCCCC3)cc1 | 38%
Cc1c(Cl)cccc1NC(=O)CCOc1ccccc1 | 145%
Cn1c(=O)c2c(nc(Oc3ccccc3)n2Cc2c(Cl)cccc2Cl)n(C)c1=O | 73%
COc1ccccc1C1Nc2ccccc2-n2c(-c3ccccc3)c3c(=O)n(C)c(=O)n(C)c3c21 (stereo not given) | 65%

Structure (SMILES) | survival
Cc1ccc2nc(COc3ccccc3NC(=O)c3ccc(F)cc3)cc(=O)n2c1 | -3% (active)
Cc1ccc2c(c1)C(=O)C(=O)N2Cc1ccc(OCCC(C)C)cc1 | 79%
CCCCNC(=O)C(CC)Sc1nc2ccccc2c(=O)n1CCc1ccc(OC)c(OC)c1 (stereo not given) | 127%
COc1cccc(C(=O)Nc2nc(-c3nnn(-c4cc(C)ccc4C)c3C)ns2)c1 | 72%
COc1ccc(-c2noc(-c3ccccc3NC(=O)c3cc(OC)c(OC)c(OC)c3)n2)cc1 | 79%
Cc1ccc(S(=O)(=O)c2nc(-c3cccc(C)c3)oc2N2CCCCC2)cc1 | 2% (active)
CC(=O)N1CCN(C(=O)C(=O)Nc2c3c(nn2-c2ccc(Cl)cc2)CSC3)CC1 | -3% (active)
CCOc1cc(CNC(=O)c2ccc(Cn3c(=O)c4cccn4c4cccnc43)cc2)ccc1OC | 86%
CCn1ccc2cc(S(=O)(=O)N3CCCN(C(=O)NCC(=O)OC)CC3)ccc21 | 128%
COc1cccc(Nc2nc3ccc(C)cc3nc2-n2nc(C)cc2C)c1 | 82%
CSc1ccc(CCNC(=O)c2cnn(-c3ccccc3)c2-n2cccc2)cc1 | 9% (active)
COc1cccc(C(=O)c2sc(Nc3ccc(F)c(Cl)c3)nc2N)c1 | 65%
COc1ccccc1N1CCN(C(=O)c2ccc(CS(=O)c3ccccc3C)o2)CC1 (stereo not given) | 75%
CCOc1ccccc1C(=O)Nc1c(NC)c2ccccc2oc1=O | 76%
Cc1ccc(CNC(=O)C(=O)NCC(c2ccco2)S(=O)(=O)c2cccs2)cc1 (stereo not given) | 75%
CC(=O)c1ccc(NS(=O)(=O)c2cnc(N)nc2)cc1 | 1% (active)
CCc1ccc(CNC(=O)C2COc3ccc(OC)cc3C2)cc1 (stereo not given) | 93%
COc1ccc(-c2nc3scc(CCNS(=O)(=O)c4ccccc4F)n3n2)cc1 | 57%
Cc1ccc2c(c1C)NC(=O)CC2c1ccc(Cl)cc1Cl (stereo not given) | 1% (active)
CCCCN(CCCC)CCNC(=O)c1cn(CC)c2ccc(S(=O)(=O)N3CCc4ccccc4C3)cc2c1=O | 84%
CCc1cccc(C)c1NC(=O)CN1CCN(Cc2ccccc2Cl)S1(=O)=O | 134%
COc1ccc(OC)c(C2c3c(-c4ccc(Br)cc4)n[nH]c3C(=O)N2c2ccc(Cl)cc2)c1 (stereo not given) | 77%

Structure (SMILES) | survival
COc1ccccc1CNC(=O)CC(c1ccc(C)cc1)N1Cc2ccccc2C1=O (stereo not given) | 60%
CN(C(=O)CSc1nc2ccc(NC(=O)c3ccccc3)cc2s1)c1ccccc1 | 77%
CCOC(=O)N1c2ccccc2Sc2ccccc21 | 95%
CCOC(=O)C1CCCN(C(=O)c2ccc(OCC)cc2)C1 (stereo not given) | 117%
Cc1ccc(CN2CCCn3nc(C(=O)NCCc4ccccc4C)cc3C2=O)cc1 | 79%
COc1nnc(-c2ccc(N3CCCCC3)c(NC(=O)c3ccccc3Cl)c2)c2ccccc12 | -7% (active)
COc1ccc(C2C=C(c3ccccc3)Nc3nc(NS(=O)(=O)c4ccc(C)cc4)nn32)cc1 (stereo not given) | 66%
Cc1ccc2nc(-c3ccc(C)s3)c(Nc3ccc4c(c3)OCCO4)n2c1 | 83%
O=C(NCCc1ccccc1)c1cc(-c2ccc(Cl)cc2)on1 | 101%
Oc1ccc(NCc2ccccc2OCc2ccc(Cl)cc2)cc1 | 72%
COC(=O)c1ccc(NS(=O)(=O)c2ccc3[nH]c4c(c3c2)CCCC4)cc1 | 1% (active)
CCc1nc2ccccc2n1CCCCOc1ccc(C)cc1 | 1% (active)
O=C(NCC(c1ccco1)S(=O)(=O)c1cccs1)c1ccccc1F (stereo not given) | 80%
CN(C)c1ccc(C(CNS(=O)(=O)c2ccccc2)N2CCc3ccccc32)cc1 (stereo not given) | 80%
COc1cc(OC)c(NC(=O)c2c(C)oc3ncn(C)c(=O)c23)cc1Cl | 88%
CCCN1CCN(c2cc3c(cc2F)c(=O)c(S(=O)(=O)c2ccc(CC)cc2)cn3CC)CC1 | 70%
COc1ccccc1N1CCN(c2ncnc3c2cnn3-c2ccc(C)cc2)CC1 | 63%
Cc1cccc(C(=O)Nc2sc3c(c2C(=O)N2CCCCC2)CCC(C)C3)c1 (stereo not given) | -1% (active)
Cc1ccc(C(c2sc3nc(-c4ccco4)nn3c2O)N2CCC3(CC2)OCCO3)cc1 (stereo not given) | 70%
Cc1ccc(CCNC(=O)c2cc3c(=O)oc4ccccc4c3s2)cc1 | 73%
O=C(Nc1ccc(NC(=O)c2cccs2)cc1)c1ccc(Cl)cc1 | 81%
